The list is not random: actives were taken first. Their share in the collection is about 5%.
HCMV antiviral = human cytomegalovirus inhibition; 410,000 tested, 4.5% active; HFF cells, HCMV-luciferase reporter, 72 h; hits give low values; activity change, negative = inhibition, % at 57.5 µM; in the data active means activity change below about -60%; inconclusive means no clear call, values can overlap the other calls; inactive means above about -39%
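Compounds were evaluated in HFFs infected with an HCMV luciferase reporter virus (MOI 1 PFU/cell). Luciferase in lysates collected 72 h post infection served as the replication measure.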
LmPK inhibitor = blocks Leishmania mexicana pyruvate kinase activity; Q27686; purified LmPK, Kinase-Glo ATP luminescence, 1 h; Potency, µM (series often up to 57.5 µM), without a hit: at the highest dose activity change, negative = inhibition, actives largely listed as inhibitors; 290,000 tested, 0.37% active; AID 1721; further: potency means the concentration at half of the fitted maximal effect
Target sequence (Q27686 whole entry, looked up): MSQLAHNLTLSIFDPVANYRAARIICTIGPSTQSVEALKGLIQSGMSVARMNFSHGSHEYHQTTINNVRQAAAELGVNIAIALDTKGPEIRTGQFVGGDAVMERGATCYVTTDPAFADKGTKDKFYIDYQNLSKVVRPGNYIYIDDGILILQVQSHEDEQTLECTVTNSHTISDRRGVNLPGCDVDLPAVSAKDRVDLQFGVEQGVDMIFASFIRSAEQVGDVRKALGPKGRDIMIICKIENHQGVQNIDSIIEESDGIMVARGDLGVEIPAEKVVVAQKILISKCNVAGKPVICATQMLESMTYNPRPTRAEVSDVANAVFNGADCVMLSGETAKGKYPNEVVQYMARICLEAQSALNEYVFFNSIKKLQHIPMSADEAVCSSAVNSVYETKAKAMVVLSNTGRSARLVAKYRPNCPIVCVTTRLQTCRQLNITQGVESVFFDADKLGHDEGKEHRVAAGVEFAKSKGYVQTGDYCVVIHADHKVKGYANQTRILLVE
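In 50 mM imidazole pH 7.2 with 7 mM MgCl2, LmPK (0.1 nM) turned over PEP (0.5 mM) and ADP (0.1 mM) for 1 h at room temperature. Luciferase read-out of ATP.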
VACV mCherry inh = vaccinia inhibition (mCherry reporter). Vaccinia virus mCherry reporter infection, fluorescence. Potency, µM (titrated, usually from 36.5 µM), without a hit: at the highest dose activity change, negative = inhibition, usual class: inhibitors. 310,000 tested, 0.63% active; calls by dose curve; tested in A549 cells; further: potency means the concentration at half of the fitted maximal effect; nearly all actives have a fitted effect of over 35% in size
VACV Venus inh = inhibitors of vaccinia virus (Venus reporter); Vaccinia virus Venus reporter expression, fluorescence; AID 720580; 330,000 tested, 0.46% active; Potency, µM (top dose mostly 36.5 µM), without a hit: top-dose activity change, negative = inhibition, actives largely listed as inhibitors; calls by dose curve; tested in A549 cells; further: potency means the concentration at half of the fitted maximal effect; nearly all actives have a fitted effect of over 30% in size
TbPYK inhibitor = inhibitors of Trypanosoma brucei pyruvate kinase | TbPYK enzyme, Kinase-Glo Plus ATP luminescence, 45 min | Potency, µM (doses to about 76.8 µM), for inactives: at the top dose activity, negative = inhibition, hits mostly inhibitors | 410,000 tested, 0.12% active; further: potency means the concentration at half of the fitted maximal effect; nearly all actives have a fitted effect of over 50% in size
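Enzyme and substrate buffer are dispensed first and compound is pin-transferred. ADP at 130 uM final then starts the reaction, which runs 45 min at room temperature. Detection reagent is added for 10 min before luminescence is imaged.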
The depositor's hits bear a star; i = inactive; u = inconclusive; x = not tested or not shown; [ ] = remark or other dose. Unless noted, the call rests on the fitted dose curve; in most records, active means well fitted curve in the direction sought with a large enough effect; inconclusive means small, poorly fitted or top-dose-only effect, or another doubt; inactive means no such curve, though single readings can be large; an effect the other way counts as inactive or inconclusive. On the % scale 0 is the no-effect control and ±100 the full control effect.

SMILES | HCMV antiviral | LmPK inhibitor | VACV mCherry inh | VACV Venus inh | TbPYK inhibitor
CN1C(=O)C(O)(CC(=O)c2ccccc2O)c2cc(Br)ccc21 (stereo not given) | 6.8 | 2.3% | 9.3% | 0.4% | -3.7%
O=C(CSc1nc2ccccc2c(=O)n1-c1ccccc1)N1CCc2ccccc2C1 | -94.1* | 2.2% | -11.7% | -24.9% | 2.0%
O=S(=O)(Nc1nccs1)c1ccc(Nc2nnc(-c3ccccc3)c3ccccc23)cc1 | 25.8 | 5.1% | -4.6% | -10.2% | -17.0%
O=C(COC(=O)c1ccc2[nH]c3c(c2c1)CCCC3)Nc1ccccc1Cl | 17.8 | 3.5% | 5.4% | -2.5% | 2.9%
CN(C)c1cc(C(F)(F)F)nc(-c2ccccn2)n1 | -23.1 | -1.5% | x | x | 0.2%
CC(C)OCCCNC(=O)C1CCN(S(=O)(=O)N2CCCCC2)CC1 | -5.8 | -2.6% | -10.7% | -9.0% | -3.5%
O=C(O)CSC1c2ccccc2C(=O)N1Cc1ccccc1 (stereo not given) | -29.6 | 0.2% | i | -16.4% | -5.0%
CCCCn1c2c(c(=N)c3ccccc31)CCC2 | -36.2 | -0.1% | i | -27.0% | -3.5%
CC(C)c1nnc(NC(=O)CC(C)c2ccccc2)s1 (stereo not given) | 5.6 | 0.0% | i | -9.8% | -0.4%
CC(O)CSc1nc2c(c(=O)[nH]c(=O)n2C)n1CC(O)COc1ccccc1 (stereo not given) | -93.6* | -1.0% | x | x | -5.8%
CCN(CC)CCNC(=O)C12CC3CC(CC(C3)C1)C2 | -7.2 | 1.1% | -19.0% | -6.2% | 1.1%
CN(CCc1ccccc1)C(=O)c1ccc(NC(=O)Cc2ccc(NC(=O)C3CCCN(C(=O)C4CCCC4)C3)cc2)cc1 (stereo not given) | -68.1* | x | u | u | -3.2%
Clc1ncc(Cn2cccn2)s1 | -18.0 | 1.7% | -18.5% | -10.4% | 4.2%
Cc1ccc(S(=O)(=O)/C(C#N)=C/c2ccccc2OCc2ccccc2)cc1 | -68.9* | 3.1% | -12.6% | -19.3% | -0.3%
CC(=O)C1=C(O)CC(c2ccccc2)CC1=NCCc1c(C)[nH]c2ccc(C)cc12 (stereo not given) | 18.5 | 0.8% | -16.4% | u | 2.6%
Nc1ccccc1C#CC(=O)c1ccccc1 | -99.6* | -7.0% | u | 22.4µM* | -2.9%
COc1ccc(/C=C2\SC(=S)N(CCC(=O)NC3C=CS(=O)(=O)C3)C2=O)cc1 (stereo not given) | -79.7* | 3.5% | x | x | -1.7%
CCN(CC)S(=O)(=O)c1cccc(C(=O)NC(Cc2c[nH]c3ccccc23)c2nnc3n2CCC3)c1 (stereo not given) | -61.1* | 0.3% | -3.6% | -8.8% | -3.8%
CCOc1ccc2nc(SCc3ccc(CC(=O)O)cc3)c(C#N)cc2c1 | -27.0 | -2.8% | 2.3% | -0.2% | 0.7%
Cn1c(N=Nc2ccc(N3CCOCC3)cc2)[n+](C)c2ccccc21 | u | 11.2µM* | -15.0% | -5.4% | u
Cc1ccc(NC(=O)CN(C)C(=O)Cn2ncc(Cl)c(Cl)c2=O)cc1 | -99.9* | 2.6% | u | u | 5.5%
O=S(=O)(c1c(F)cccc1F)C1CCN(S(=O)(=O)c2ccc3c(c2)OCCO3)CC1 | -12.2 | x | x | x | -6.4%
O=C(Cn1c2[n+](c3ccc(C(F)(F)F)cc31)CCCCC2)Nc1ccccc1 | -16.9 | -5.1% | i | -0.7% | -4.8%
O=C(N/N=C/c1c(O)ccc2ccccc12)c1ccc(Br)o1 | -98.7* | -0.3% | 2.82µM* | u | -2.1%
CCC(C)[C@@H](N)C(=O)N/N=C/c1ccc2ncccc2c1 (stereo not given in full) | -26.0 | -6.3% | -0.3% | -9.7% | 4.6%
SMILES | HCMV antiviral | LmPK inhibitor | VACV mCherry inh | VACV Venus inh | TbPYK inhibitor
NC(N)=N/N=C/c1ccc(OCc2ccccc2)cc1 | -96.5* | -4.4% | -9.7% | -26.3% | 4.1%
C=CCn1c(CSc2nc3ccccc3s2)n[nH]c1=S | 6.5 | u | x | -9.1% | 4.47µM*
CCN1CCC(CNCc2cn(-c3ccc(OC)cc3)nc2-c2ccccc2Cl)C1 (stereo not given) | -70.8* | 3.8% | u | -19.9% | -6.4%
COc1ccc(N(C(=O)c2cc3ccccc3oc2=O)C2C=CS(=O)(=O)C2)cc1 (stereo not given) | u | 4.5% | -20.2% | -9.2% | 1.6%
COc1ccc2c(c1)c(C(C)=O)c(C)n2-c1ccc(C(C)=O)cc1 | -73.6* | 7.2% | i | -7.7% | 9.4%
COc1ccc(NC2=C(NC(C)=O)C(=O)c3ccccc3C2=O)cc1 | -67.3* | -18.6% | -10.0% | -14.8% | -6.1%
O=C(O)CCNC(=O)OCC1c2ccccc2-c2ccccc21 | u | 1.7% | x | x | 0.5%
Cc1ccc2c(c1)C(c1ccc(F)cc1)N(C(=O)c1ccc(S(=O)(=O)N(C)C)cc1)CC(=O)N2 (stereo not given) | x | 0.5% | x | x | -11.3%
